Where “and” joins values, the source holds several entries; their conditions need not be identical. Equal values may be shown once. Results filed as inconclusive are left out. Some structures have more than one record in an assay (separate samples or runs), and their calls can disagree. Calls of active or inactive are those of the source. How the source made its calls, unless noted: active means hit-call score of the fitted dose curve at least 0.9, where 1 is the maximum; inactive means score below 0.9.
Legend:
[1] = system: DIO3 (gene 1735); experiment: CCTE_GLTED_hDIO3: CCTE's human Deiodinase 3 (DIO3) Inhibition Assay, Great Lakes Toxicology and Ecology Division (GLTED) Lab (AID 2284055; active means hit-call score of the fitted dose curve at least 0.9, where 1 is the maximum;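 further: potency is for inhibition seen as loss of released iodide signal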)
In short: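 hDIO3 (adenovirus-expressed) + test chemical, 3 h incubation; free iodide quantified by Sandell-Kolthoff reaction, absorbance read-out. DMSO negative control, n=3.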

[2] = CCTE_Shafer_MEA_dev_AB: CCTE's Alamar Blue Assay for Cytotoxicity in the Neural Network Formation Assay, Shafer Lab (AID 2284083; active means hit-call score of the fitted dose curve at least 0.9, where 1 is the maximum;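 further: twelve days of exposure from plating with re-dosing on DIV 5 and 9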)
In short: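 Primary rat cortical neurons on PEI-coated 48-well MEA plates, 1.5 x 10^5 cells/well in laminin drop; compound exposure from day 0 of plating for twelve days, renewed at medium changes on DIV 5 and 9. Viability read as resazurin reduction by fluorescence, relative to DMSO.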

[3] = CCTE_Shafer_MEA_acute_LDH: CCTE's Lactate Dehydrogenase Assay for Cytotoxicity in the Neural Acute Assay, Shafer Lab (AID 2284086; active means hit-call score of the fitted dose curve at least 0.9, where 1 is the maximum;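 further: active means LDH release rises above DMSO vehicle level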)
In short: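 LDH absorbance at 490 nm in medium taken right after 40-min compound exposure; rat primary cortical neuron networks on MEA plates, days post-plating 13 or 15. Increase over DMSO baseline scored as cytotoxicity.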

[4] = CCTE_Shafer_MEA_dev_mutual_information_norm: CCTE's Neural Network Formation Assay for Mutual Information Normalization, Shafer Lab (AID 2284091);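 on AC50: mutual information between electrodes summarised as area under curve across four recording days; potency is for a decrease in mutual information relative to DMSO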
In short: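 Neurons from rat cortex were seeded at 1.5 x 10^5 cells/well onto PEI-coated MEAs in a laminin drop, then exposed to compound from day 0 for twelve days. Network recordings on four days gave mutual information, summarised by AUC relative to DMSO.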

[5] = CCTE_Shafer_MEA_dev_correlation_coefficient_mean: CCTE's Neural Network Formation Assay for Mean Correlation Coefficient, Shafer Lab (AID 2284093);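 on AC50: well mean pairwise spike train correlation integrated as AUC over recording days 5 to 12; potency fitted for loss of correlation relative to DMSO vehicle wells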
In short: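 Spontaneous activity recorded on days 5, 7, 9 and 12 post-plating; pairwise spike correlations are averaged across active electrodes and collapsed to an area-under-curve. Rat cortical cultures are dosed from plating through 12 days, with compound renewed at media changes.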

[6] = IUF_NPC1b_proliferation_BrdU_72hr: Leibniz Research Institute for Environmental Medicine (IUF) 72-hour Neural Progenitor Cell Bromodeoxyuridine (BrdU) Proliferation Assay (NPC1b) (AID 2284207)
In short: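 Luminescent BrdU ELISA measured DNA synthesis during the last 16 h of a 72 h exposure of primary human neural progenitor spheres grown with EGF and FGF. Signal was fitted relative to DMSO controls.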

[7] = IUF_NPC1a_proliferation_area_72hr: Leibniz Research Institute for Environmental Medicine (IUF) 72-hour Neural Progenitor Cell Proliferation Area Assay (NPC1a) (AID 2284208)
In short: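 Proliferation read as increase in sphere area by phase-contrast imaging over 72 h continuous compound exposure (no renewal) of hNPC spheres grown with EGF/FGF at 37C, 5% CO2. Growth-factor withdrawal served as positive control; DMSO as baseline.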

[8] = IUF_NPC1_viability_72hr: Viability Assessment at 72 hours in the Leibniz Research Institute for Environmental Medicine (IUF) Neural Progenitor Cell Proliferation Assay (NPC1) (AID 2284209)
In short: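 Alamar blue fluorescence (RFU) after 72 h exposure, normalized to DMSO baseline. hNPC spheres from GW 16-19 fetal cortex, single sphere per well in growth-factor medium; no compound renewal.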

[9] = CCTE_Mundy_HCI_Cortical_NOG_NeuriteCount: CCTE's Neurite Outgrowth Assay in rat cortical cells for Neurite Count, Mundy Lab (AID 2284212);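 further: cells fixed about two days after chemical exposure began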
In short: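 Rat cortical primary cells; compound added 2 h post-plating, 1/10 dilution of working solution. Anti-betaIII-tubulin/AF488 ICC; ArrayScan neurite count vs DMSO.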

[10] = CCTE_Mundy_HCI_Cortical_NOG_NeuriteLength: CCTE's Neurite Outgrowth Assay in rat cortical cells for Neurite Length, Mundy Lab (AID 2284213);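 on AC50: neurites imaged about 48 to 50 h after chemical exposure began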
In short: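 First, rat primary cortical cells were plated and, 2 h later, given test chemical as a 1/10 dilution. Finally, βIII-tubulin immunostaining enabled automated imaging of neurite length.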

[11] = TAMU_PeakParms_SingleDonor1434_Chronotropy: Texas A&M University (TAMU) 1.5-hr Human Induced Pluripotent Stem Cell (iPSC)-derived Cardiomyocytes Calcium (Ca+2) Flux Assay for Cardiotoxicity: Chronotropy (changes in peak frequency) (AID 2284217); conditions: actives raise or lower the signal
In short: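 iPSC-derived cardiomyocytes (single donor 1434) dosed at 0.2, 1, 10 and 100 uM in 0.5% DMSO for 1.5 h at 37C; Ca2+ dye fluorescence gave average beat frequency. Zero-beat points removed; bidirectional fit versus DMSO, POD as EC05.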

[12] = CCTE_Mundy_HCI_Cortical_Synap_Neur_Matur_NeuriteSpotCountPerNeuriteLength: CCTE's Synaptogenesis and Neurite Maturation Assay in rat cortical cells for Neurite Spot Count per Neurite Length, Mundy Lab (AID 2284210)
In short: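 Read-out: synaptophysin puncta counted along MAP2-stained neurites, normalised to neurite length, by automated high-content imaging. Rat cortical cells; AraC DIV 5; chemical dosing DIV 7; termination DIV 12. DMSO baseline.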

[13] = CCTE_Mundy_HCI_Cortical_Synap_Neur_Matur_BPCount: CCTE's Synaptogenesis and Neurite Maturation Assay in rat cortical cells for Branch Point Count, Mundy Lab (AID 2284211)
In short: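 In this multiplexed morphology assay, cortical cells from rat receive chemicals at DIV 7 and are fixed at DIV 12, then immunostained and imaged; branch points are counted, with DMSO as baseline.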

[14] = CCTE_Mundy_HCI_Cortical_Synap_Neur_Matur_NeuriteLength: CCTE's Synaptogenesis and Neurite Maturation Assay in rat cortical cells for Neurite Length, Mundy Lab (AID 2284214)
In short: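 Read-out: high-content imaging of MAP2-labelled neurites, with synaptophysin and Hoechst co-stain, in rat cortical cultures fixed at DIV 12. Activity fitted in positive direction relative to DMSO baseline.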

[15] = CCTE_Mundy_HCI_Cortical_Synap_Neur_Matur_NeuriteSpotCountPerNeuron: CCTE's Synaptogenesis and Neurite Maturation Assay in rat cortical cells for Neurite Spot Count per Neuron Count, Mundy Lab (AID 2284215)
In short: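 High-content imaging counts synaptophysin puncta along MAP2-labelled neurites per neuron after chemical exposure of rat cortical cells from DIV 7 to termination at DIV 12 (AraC added DIV 5). Loss of signal relative to DMSO.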

[16] = CCTE_Mundy_HCI_Cortical_Synap_Neur_Matur_SynapseCount: CCTE's Synaptogenesis and Neurite Maturation Assay in rat cortical cells for Synapse Count, Mundy Lab (AID 2284218)
In short: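 Read-out: synapse number per neuron, automated high-content imaging of fixed cells immunostained for MAP2 and synaptophysin plus Hoechst nuclei. Rat primary cortical cultures, AraC at DIV 5, chemical dosing DIV 7–12. Positive-direction fit relative to DMSO.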

[17] = UKN5_HCS_SBAD2_cell_viability: Viability Assessment in the University of Konstanz (UKN) Leist Lab Neurite Outgrowth Assay in human iPSC-derived immature Dorsal Root Ganglia Neurons (UKN5) (AID 2284056)
In short: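 iPSC-derived immature peripheral neurons (SBAD2) seeded on Matrigel with CHIR99021, SU5402 and DAPT, dosed 1 h later for 24 h. Viability from Hoechst H-33342 and calcein-AM live staining, high-content imaging; bidirectional fit versus DMSO.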

[18] = UKN5_HCS_SBAD2_neurite_outgrowth: University of Konstanz (UKN) Leist Lab Neurite Outgrowth Assay in human iPSC-derived immature Dorsal Root Ganglia Neurons (UKN5) (AID 2284070); conditions: actives raise or lower the signal
In short: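 Cryopreserved SBAD2 peripheral neurons were seeded at 100.000 cells/cm2 in N2-S/KSR medium containing CHIR99021, SU5402 and DAPT, then exposed to compounds for 24 h. Neurite area from calcein-AM high-content imaging was fitted bidirectionally against DMSO.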

[19] = UKN2_HCS_IMR90_neural_migration: University of Konstanz (UKN) Leist Lab Neural Crest Cell Migration Assay in human induced IMR90 Pluripotent Stem Cells (UKN2) (AID 2284204); conditions: actives raise or lower the signal
In short: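 Stopper-exclusion migration (cMINC), human iPSC-derived neural crest cells; N2-S + EGF/FGF; compound added 24 h post-stopper removal, 24 h exposure. Readout: calcein-AM/Hoechst 30 min, HCS fluorescence imaging; bidirectional fitting, DMSO baseline.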

[20] = UKN4_HCS_LUHMES_neurite_outgrowth: University of Konstanz (UKN) Leist Lab Neurite Outgrowth Assay in human LUHMES cells (UKN4) (AID 2284206); conditions: actives raise or lower the signal
In short: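 Read-out: calcein-AM neurite area by high-content fluorescence imaging, with Hoechst H-33342 viability counterstain, after 24 h chemical exposure of day-2 differentiated LUHMES cells. Activity fitted bidirectionally against DMSO baseline.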

With `C=C(C)[C@H]1Cc2c(ccc3c2O[C@@H]2COc4cc(OC)c(OC)cc4[C@@H]2C3=O)O1` the AC50 [1] was 2.39 µM (active), the AC50 [2] was 38.4 nM (active) and 57.1 nM (active) and the outcome [3] was “inactive”. For the same compound, the AC50 [4] was 7.09 nM (active), the AC50 [5] was 14.5 nM (active) and 16.1 nM (active) and the AC50 [6] was 0.0427 µM (active). For the same compound, the outcome [6] was “inactive”, the AC50 [7] was 756 nM (active) and 41.6 nM (active) and the AC50 [8] was 0.329 µM (active). For the same compound, the outcome [8] was “inactive”, the AC50 [9] was 53 nM (active) and the AC50 [10] was 25.3 nM (active). The outcome [11] was “inactive”.
With `CCOP(=S)(OCC)Oc1cc(C)nc(C(C)C)n1` the AC50 [2] was 50 µM (active), the outcome [2] was “inactive” and the AC50 [4] was 50000 nM (active). For the same compound, the outcome [4] was “inactive”, the AC50 [5] was 50 µM (active) and the outcome [5] was “inactive”. The outcome [6] was “inactive”, the outcome [7] was “inactive” and the outcome [8] was “inactive”. The outcome [12] was “inactive”, the AC50 [13] was 50 µM (active) and the outcome [9] was “inactive”. For the same compound, the outcome [10] was “inactive”, the AC50 [14] was 50 µM (active) and the outcome [15] was “inactive”. The outcome [16] was “inactive”.
With `CCOC(=O)CC(SP(=O)(OC)OC)C(=O)OCC` (configuration not stated) the outcome [17] was “inactive”, the outcome [18] was “inactive” and the outcome [4] was “inactive”. The outcome [5] was “inactive”, the outcome [19] was “inactive” and the outcome [20] was “inactive”. The outcome [6] was “inactive”, the outcome [7] was “inactive” and the AC50 [8] was 1.06 µM (active). For the same compound, the outcome [12] was “inactive”, the outcome [13] was “inactive” and the outcome [9] was “inactive”. The outcome [10] was “inactive”, the outcome [14] was “inactive” and the outcome [15] was “inactive”. For the same compound, the outcome [16] was “inactive”.
With `O=C(O)c1cc(Oc2ccc(C(F)(F)F)cc2Cl)ccc1[N+](=O)[O-]` the outcome [3] was “inactive”.
For `COP(=O)(OC)OC(Br)C(Cl)(Cl)Br` (configuration not stated), the AC50 [2] was 7.73 µM (active) and 16.4 µM (active), the AC50 [4] was 4.85 µM (active) and 13 µM (active) and the AC50 [5] was 8.49 µM (active) and 16 µM (active). The AC50 [19] was 25.4 µM (active), the AC50 [6] was 50.1 µM (active) and the AC50 [7] was 26.6 µM (active). For the same compound, the outcome [8] was “inactive”, the outcome [12] was “inactive” and the AC50 [13] was 50 µM (active) and 27.8 µM (active). The AC50 [9] was 31.5 µM (active) and 30.7 µM (active), the AC50 [10] was 29.4 µM (active) and 20.6 µM (active) and the AC50 [14] was 32.5 µM (active) and 41.6 µM (active). For the same compound, the AC50 [15] was 50 µM (active) and 10.7 µM (active) and the AC50 [16] was 23.2 µM (active) and 9.92 µM (active).
With `CCCSP(=O)(OCC)Oc1ccc(Br)cc1Cl` (configuration not stated) the outcome [2] was “inactive”, the outcome [4] was “inactive” and the outcome [5] was “inactive”. The outcome [12] was “inactive”, the outcome [13] was “inactive” and the outcome [9] was “inactive”. The outcome [10] was “inactive”, the outcome [14] was “inactive” and the outcome [15] was “inactive”. For the same compound, the outcome [16] was “inactive”.
For `CC(Oc1cccc(Cl)c1)C(=O)O` (configuration not stated), the outcome [4] was “inactive” and the outcome [5] was “inactive”.
In the case of `CN1COCN(Cc2cnc(Cl)s2)C1=N[N+](=O)[O-]`, the outcome [3] was “inactive”, the outcome [4] was “inactive” and the outcome [5] was “inactive”. The outcome [6] was “inactive”, the outcome [7] was “inactive” and the outcome [8] was “inactive”. The outcome [12] was “inactive”, the outcome [13] was “inactive” and the outcome [9] was “inactive”. For the same compound, the outcome [10] was “inactive”, the outcome [14] was “inactive” and the outcome [15] was “inactive”. For the same compound, the outcome [16] was “inactive”.
With `COP(=O)(NC(C)=O)SC` (configuration not stated) the AC50 [3] was 0.00708 µM (active), the outcome [3] was “inactive” and the AC50 [4] was 15000 nM (active). For the same compound, the outcome [4] was “inactive”, the outcome [5] was “inactive” and the outcome [6] was “inactive”. The outcome [7] was “inactive”, the outcome [8] was “inactive” and the outcome [12] was “inactive”. For the same compound, the outcome [13] was “inactive”, the outcome [9] was “inactive” and the outcome [10] was “inactive”. The outcome [14] was “inactive”, the outcome [15] was “inactive” and the outcome [16] was “inactive”.
In the case of `CC(C)[C@H](C(=O)O[C@H](C#N)c1cccc(Oc2ccccc2)c1)c1ccc(Cl)cc1`, the AC50 [2] was 0.0209 µM (active), the AC50 [4] was 189 nM (active) and the AC50 [5] was 0.564 µM (active).
For `Cc1ccn2nc(S(=O)(=O)Nc3c(F)cccc3F)nc2n1`, the outcome [3] was “inactive”.
In the case of `S=C1NCCN1`, the outcome [2] was “inactive”, the outcome [4] was “inactive” and the outcome [5] was “inactive”. The outcome [6] was “inactive”, the outcome [7] was “inactive” and the outcome [8] was “inactive”. For the same compound, the outcome [12] was “inactive”, the outcome [13] was “inactive” and the outcome [9] was “inactive”. The outcome [10] was “inactive”, the outcome [14] was “inactive” and the outcome [15] was “inactive”. For the same compound, the outcome [16] was “inactive”.
